Compound activity as filed in PubChem.
Rab9 promoter act: qHTS Assay for Rab9 Promoter Activators | AID 485297, 2010 | hit rate 2.8% among 320,000 | Huh7 Rab9 promoter-luciferase reporter, luminescence, 24 h | Potency, µM (doses to about 9.22 µM), actives largely listed as activators; further: nearly all actives have a fitted effect of over 60% in size
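Luminescence read-out: Huh7 cells stably expressing Rab9-luciferase, treated 24 h with compound at 37 °C, then lysed with luciferase reagent for 10 min at ambient before reading.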
SMN2 splice up: qHTS Assay for Enhancers of SMN2 Splice Variant Expression | HEK293 SMN2-luciferase splicing reporter, luminescence, 30-36 h | Potency, µM (highest dose often 46.1 µM), most hits filed as activators | hit rate 2.8% among 210,000 | AID 1458, 2008; further: nearly all actives have a fitted effect of over 55% in size
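HEK293 cells carry an SMN2 minigene-luciferase reporter in which exon 7 inclusion puts luciferase in frame. Cells were seeded at 2000 cells/well, attached for 10-12 hours, then exposed to compounds for 30-36 hours at 37C before ONE-Glo luminescence.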
KinaseGlo FLuc: Counterscreen for Luciferase (Kinase-Glo TM) Inhibition | Luciferin 4-monooxygenase (Photuris pensylvanica), Q27757 | Kinase-Glo luciferase, ATP luminescence, 8 min | Potency, µM (top dose mostly 38.3 µM), most hits filed as inhibitors | hit rate 0.28% among 200,000 | AID 1379, 2008; further: nearly all actives have a fitted effect of over 60% in size
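Kinase-Glo luciferase light output from ATP and luciferin was measured with 10 uM ATP, within the enzyme's linear range. Buffer: 50 mM imidazole pH 7.2, 50 mM KCl, 7 mM MgCl2, 0.01% Tween 20, 0.05% BSA; luminescence read after 8 min at ambient temperature.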
NPC1 promoter act: qHTS Assay for NPC1 Promoter Activators. hit rate 2.4% among 320,000. Huh7 NPC1 promoter luciferase reporter, 24 h. Potency, µM (doses to about 9.22 µM), usual class: activators; further: nearly all actives have a fitted effect of over 60% in size
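Luciferase expression driven by the NPC1 promoter was measured in stably transfected Huh7 cells after a 24 h compound incubation, using a luciferase reagent and a luminescence read.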
FLuc counter: qHTS profiling assay for firefly luciferase inhibitor/activator using purifed enzyme and Km concentrations of substrates (counterscreen for miR-21 project) | purified FLuc, Km substrates, luminescence inhibition | Potency, µM (top dose mostly 57.5 µM), usual class: inhibitors | hit rate 6.9% among 360,000; further: nearly all actives have a fitted effect of over 55% in size
Target sequence (P08659 whole entry, looked up): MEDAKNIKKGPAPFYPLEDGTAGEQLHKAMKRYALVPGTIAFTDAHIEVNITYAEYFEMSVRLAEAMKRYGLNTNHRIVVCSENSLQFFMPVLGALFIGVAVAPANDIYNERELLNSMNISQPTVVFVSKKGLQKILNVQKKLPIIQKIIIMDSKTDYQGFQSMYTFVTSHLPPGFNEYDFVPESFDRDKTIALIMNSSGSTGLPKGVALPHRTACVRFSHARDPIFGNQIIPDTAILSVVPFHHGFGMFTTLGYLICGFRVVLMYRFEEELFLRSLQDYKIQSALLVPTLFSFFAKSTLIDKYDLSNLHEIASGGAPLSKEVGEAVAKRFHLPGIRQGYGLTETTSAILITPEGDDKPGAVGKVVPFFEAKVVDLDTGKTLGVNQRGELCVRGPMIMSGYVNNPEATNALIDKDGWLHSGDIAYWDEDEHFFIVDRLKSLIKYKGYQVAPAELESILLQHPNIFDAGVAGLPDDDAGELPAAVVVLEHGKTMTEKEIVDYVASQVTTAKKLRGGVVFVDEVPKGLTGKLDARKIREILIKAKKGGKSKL
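Biochemical qHTS of compounds, final roughly 60 µM downward over six points, against 10 nM purified firefly luciferase using Km concentrations of substrates (10 uM D-luciferin, 10 uM ATP) in Tris acetate pH 7.5 buffer; luminescence output.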
ELG1 genotoxic: qHTS screen for small molecules that induce genotoxicity in human embryonic kidney (HEK293T) cells expressing luciferase-tagged ELG1 | Potency, µM (top dose mostly 46 µM), usual class: activators | HEK293T ELG1-luciferase reporter, luminescence, 16 h | hit rate 1.3% among 330,000; further: nearly all actives have a fitted effect of over 60% in size
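After overnight (16 hr) compound treatment at 37 °C, ELG1-luciferase HEK293T cells were lysed with ONE-Glo; luminescence quantified 30 min later at room temperature.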
Hits are given with their value; 0 = inactive; ? = inconclusive; - = no result shown; [ ] = another dose, or the depositor's remark. Rows were chosen to be rich in hits. Some 7.5% of all compounds tested hit in one or more screens of this group. The call rests on the fitted dose curve; in most records, active means well fitted curve in the direction sought with a large enough effect; inconclusive means small, poorly fitted or top-dose-only effect, or another doubt; inactive means no such curve, though single readings can be large; an effect the other way counts as inactive or inconclusive.

SMILES	Rab9 promoter act	SMN2 splice up	KinaseGlo FLuc	NPC1 promoter act	FLuc counter	ELG1 genotoxic
COC(=O)c1cc(C)sc1NC(=O)CSc1ncccn1	0	-	-	0	0	0
O=[N+]([O-])c1ccc(Cl)c(CNc2ncnc3c2ncn3[C@@H]2CCCCO2)c1	-	0[9.22 µM]	0[7.66 µM]	-	-	-
COc1cccc(CNC(=O)c2cccc(NC(=O)c3nsc4ccccc34)c2)c1	-	-	-	-	6.7µM	-
COc1ccc(-c2nn(-c3ccccc3)cc2/C=C(\C#N)S(=O)(=O)c2ccccc2)cc1OC	0	0	0	0	0	0
O=C(OC(C(=O)NC1CCCCC1)c1ccccc1F)c1ccco1 (stereo unspecified)	0	-	-	0	0	0
CCCCCc1nn2cc(-c3ccccc3)nc2s1	-	7.1µM	-	-	0.43µM	-
O=c1ccc2cc3ccoc3cc2o1	0	-	0	0	0	0
N#Cc1ccccc1NC(=O)CSc1cn[nH]n1	0	-	-	0	0	0
COc1ccc(-n2nc(C(=O)NCC(=O)N3CCN(c4ccccn4)CC3)c3ccccc3c2=O)cc1OC	0	0	0	0	4.8µM	0
Cc1ccc2oc(C(=O)NC3CCS(=O)(=O)C3)c(C)c2c1 (stereo unspecified)	0	-	-	0	0	0
CC(=O)Nc1ccc(/C(C)=N/Nc2nc(Nc3ccccc3)nc(N3CCOCC3)n2)cc1	0	-	0	0	17µM	0
O=C(Nc1ccc(NC(=O)c2ccc(Cl)cc2Cl)cc1)c1cccs1	0	-	-	0	0	0
O=C(CNC(=O)c1ccccc1F)Nc1ccc2c(c1)CCC2	?	-	-	?	0	?
COc1ccc(CC(=O)Nc2c(C(=O)Nc3ccccc3F)oc3ccccc23)cc1	-	0	-	-	0	-
CC(C)n1c(CN(C)c2ccccc2)nc2ccccc21	0	-	-	0	0	0
COc1ccc(OCCOc2ccccc2[N+](=O)[O-])cc1	?	?	0	?	16.9µM	?
O=S(=O)(Cc1nc2ccccc2s1)c1ccccc1	3.2µM	14µM	0	2µM	12µM	4.6µM
CCOc1ccc(Nc2nc3ccccc3n3cnnc23)cc1	0	-	-	0	13µM	0
COc1ccc(S(=O)(=O)CCc2nc3ccccc3s2)cc1	0	0	0	0	0	0
COc1ccc(C(CC(=O)c2ccc(O)cc2)S(=O)(=O)c2ccc(C)cc2)cc1 (stereo unspecified)	0	0	0	?	9.5µM	?
CCOc1ccc(N=C(C)c2ccccc2O)cc1	0	0	0	0	21µM	0
Cc1cc(C)c2c(N)c(C(=O)NC3CCCC3)sc2n1	0	0	0	0	?	0
Cc1ccccc1/C=N\NC(=O)c1ccc(Cn2cccn2)o1	0	0	0	0	16.9µM	0
O=C(Oc1cccc(Nc2ncnc3ccccc23)c1)c1ccccc1Cl	0	0	0	0	17µM	?
Cc1ccc2c(=O)cc(C(=O)Nc3ccc(S(=O)(=O)N4CCCCCC4)cc3)oc2c1C	-	0	-	-	0	-
SMILES	Rab9 promoter act	SMN2 splice up	KinaseGlo FLuc	NPC1 promoter act	FLuc counter	ELG1 genotoxic
Cc1ccc(NC(=O)Nc2cnccn2)cc1C	?	-	-	0	21.3µM	0
O=C(Nc1cc(S(=O)(=O)N2CCCCC2)ccc1Cl)c1ccc(F)cc1	0	-	-	0	0	0
COc1ccc(C(=O)Nn2c(SCc3ccc([N+](=O)[O-])cc3)nc3ccccc3c2=O)cc1	3.98µM	0	0	2.51µM	12µM	?
O=c1cc(NS(=O)(=O)c2ccccc2)nc(SCc2ccc(Cl)cc2)[nH]1	0	0	0	0	0	23µM
CCCCn1c(N)c(N(Cc2ccccc2OC)C(=O)c2sccc2C)c(=O)[nH]c1=O	0	-	-	0	0	0
Cc1ccc2cc(CCNC(=O)c3cccs3)c(=O)[nH]c2c1C	2.82µM	10µM	0	2.82µM	5.36µM	?
COc1cccc(/C=C2\SC(=S)N(CCCC(=O)N3CCCC3)C2=O)c1	0	-	-	0	16.9µM	0
COc1ccc(C(=O)NNC(=S)NC(=O)c2cccnc2)cc1	0	-	0	0	0	0
CC(=O)c1c(C)[nH]c(C(=O)OCc2ccccc2F)c1C	?	0	0	?	?	?
O=C(Cn1ccc([N+](=O)[O-])n1)N1CCCCCC1	0	0	0	0	0	0
Cc1ccc(NC(=O)Cn2nc(C(F)(F)F)c3c2CCC3)cc1C	-	0	-	-	0	-
COCCCn1c(O)c(/C=C2\N=C(C#N)C(=Nc3ccc(C)cc3)O2)sc1=S	0	-	-	0	6.7µM	0
CCC(CC)C(=O)Nc1nnc(S(=O)(=O)N2CCCc3ccccc32)s1	0	-	-	0	0	0
O=C1CCC/C1=C/Nc1ccc(Cl)cc1	0	0	0	0	0	0
Oc1ccc2ccccc2c1/C=N/Nc1ccccc1	0	?	0	0	6µM	?
O=C(c1ccc(N2CCN(C(=O)c3ccc(F)c(F)c3)CC2)cc1)c1cccc(F)c1	0	-	-	0	0	0
O=C(NC12CC3CC(CC(C3)C1)C2)c1ccc(Br)o1	0	-	-	0	17µM	0
CCN1CC(CN(C)Cc2cn(-c3ccc(C)cc3)nc2-c2cccc(C)c2)CC1=O (stereo unspecified)	0	-	0	0	0	0
CSc1cccc(NC(C)=O)c1	0	0	0	0	0	0
Cc1ccc(-n2ncc3c(=O)n(CC(N)=O)cnc32)cc1C	0	-	-	0	0	0
O=C(NCCc1ccc(Cl)cc1)c1ccc2c(c1)OCO2	1.8µM	-	-	1.8µM	12µM	?
Cc1cccnc1NC(=O)NC(=O)c1ccc(C(C)(C)C)s1	2.24µM	-	-	?	5.36µM	?
COCCNC(=O)COc1ccccc1Cl	0	0	0	0	0	0
C#CCNC(=O)C1=C[C@@H](c2ccc(C(F)(F)F)cc2)[C@H](CCCO)[C@@H](OCC)O1	0	-	-	0	0	0
COc1ccc(-n2nnnc2SCC(=O)c2ccc3c(c2)OCCO3)c(OC)c1	0	0	0	0	?	0
SMILES	Rab9 promoter act	SMN2 splice up	KinaseGlo FLuc	NPC1 promoter act	FLuc counter	ELG1 genotoxic
Cc1cc(NC(=O)CC2CCCC2)ccc1Br	?	-	-	0	19µM	?
Cc1cccc(C2C=C(c3ccc(C)c(C)c3)Nc3nnnn32)c1 (stereo unspecified)	-	-	-	-	0	-
CC1Cc2ccccc2N1C(=O)CSc1ncc(-c2ccc(F)cc2)n1C (stereo unspecified)	1.1µM	13µM	0	3.5µM	1.9µM	?
O=C(N/N=C/c1ccccc1Cl)c1cccc(F)c1	2µM	22.4µM	0	2.51µM	4.78µM	?
Cc1ccc(-c2nn(C)c(=O)c3ccccc23)cc1S(=O)(=O)N1CCCC1	0	0	0	0	0	16.4µM
Cc1cc(C)nc(-n2nc(C)c3c2NC(=O)CC3c2ccccc2OC(C)C)n1 (stereo unspecified)	-	-	-	-	0	-
Cc1cc(Cl)ccc1OCCCC(=O)NCCN1C(=O)S/C(=C\c2cccnc2)C1=O	0	0	0	0	?	0
O=C(Nc1ncccc1O)c1ccc2c(c1)OCO2	3.55µM	-	-	3.98µM	?	?
